The target of experiment [1] is Lysosomal acid glucosylceramidase (Homo sapiens) (UniProt P04062). Briefly: Glucocerebrosidase-p2 (AID 348; in the data active means potency below about 10 µM; further: potency means the concentration at half of the fitted maximal effect). The note with it: purified GBA, blue fluorogenic substrate, 40 min. The method, boiled down: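 Normal human glucocerebrosidase (0.2 nM) with blue fluorogenic substrate (80 uM final) in citrate/phosphate pH 5.9 with 10mM sodium taurocholate, 0.01% tween-20; 40 min RT, NaOH/glycine stop; fluorescence Ex 365/Em 440; AC50 from a titration from 0.6 nM upwards.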

Experiment [2] in a line: AP1 Signaling Pathway (AID 357; active means well fitted curve in either direction with a large enough effect, not every such curve was filed as active;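 further: ME-180 reporter cells stimulated with EGF at its EC50 level; on the % scale 0 is the no-effect control and ±100 the full control effect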). The note with it: ME-180 AP-1-bla reporter, EGF-induced, beta-lactamase ratio, 5 h; at 7.69 µM (top of the series) unless noted. The method, boiled down:
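Titration-series screen for positive or negative modulators of EC50 EGF-induced signaling in ME-180 cells carrying an AP-1-driven beta-lactamase reporter. After 5 hours at 37 degrees Celsius, CCF4 460nm/530nm emission ratio gave %Activity; AC50 values derived.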

The nature of experiment [3]: NFAT Signaling Pathway (AID 444; active means well fitted curve in either direction with a large enough effect, not every such curve was filed as active;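 further: carbachol stimulus at about its EC50 of 1 µM final; on the % scale 0 is the no-effect control and ±100 the full control effect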). To be noted: Jurkat NFAT-bla M1, carbachol, beta-lactamase ratio, 5 h; at 7.69 µM (top of the series) unless noted. In short, it runs like this:
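Read-out: CCF4 FRET ratio (460 nm/530 nm) after 1 h RT dye loading, used for %activity and AC50 from titration series. Cells: Jurkat NFAT-β-lactamase/M1 line, treated with compound plus 1 uM carbachol for 5 h, 37 °C.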

The nature of experiment [4]: Stat Signaling Pathway (AID 446; active means well fitted curve in either direction with a large enough effect, not every such curve was filed as active;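 further: ME-180 cervical cancer cells given 40 pM IL-6 alongside compound; SIE-controlled beta-lactamase reporter measured as 460/530 nm FRET emission ratio; on the % scale 0 is the no-effect control and ±100 the full control effect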). To be noted: ME-180 SIE beta-lactamase reporter, IL-6 stimulated, 5 h; series mostly up to 7.69 µM. The method, boiled down: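 Compound effects on IL-6-induced STAT reporter activity were measured in ME-180 cells. After overnight culture, cells were co-treated with 40 pM IL-6 for 5 hrs before beta-lactamase substrate loading at room temperature.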

The target of experiment [5] is Glucocorticoid receptor (Homo sapiens) (UniProt P04150). Briefly: GR-GFP Redistribution (AID 450;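 active means compounds whose dose series gives a full or clear partial fitted curve of increased nuclear translocation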; further: potency means the concentration at half of the fitted maximal effect). The note with it: U2OS GR-GFP nuclear translocation, laser cytometry, 2 h.
Experiment [6] has the same target. Put plainly: GR-EFC Redistribution (AID 451; calls by dose curve; further: potency means the concentration at half of the fitted maximal effect). The note with it: CHO-K1 GR-EFC translocation, beta-gal luminescence, 2 h. In short, it runs like this:
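Translocation of GR-ED fusion to nuclear EA restores b-gal, read by luminescence after 1 h room-temperature detection. Engineered CHO-K1 biosensor cells, 1,000/well, exposed 2 h at 37 C to titrations up to 46 uM final.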

For experiment [7], the target named is Mitogen-activated protein kinase 10 (Mus musculus) (UniProt Q61831). Briefly: JNK3 AlphaScreen Assay (AID 530; active means well fitted curve in either direction with a large enough effect, not every such curve was filed as active;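 further: kinase came from lysate of stimulated human HepG2 cells; signal reports phosphorylation of biotinylated GST-cJun 1-79 at Ser73 with 10 µM ATP; on the % scale 0 is the no-effect control and ±100 the full control effect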). The note with it: JNK3 lysate, c-Jun phosphorylation; series mostly up to 57.1 µM. In short, it runs like this:
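qHTS titrations with 15 min compound pre-incubation before adding ATP (10 uM final). Read-out: AlphaScreen of Ser73-phosphorylated biotin-GST-cJun using HepG2 lysate JNK3 activated by IL-1β and TNFα.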
Background: Bead proximity is the source of the signal in Alpha formats.

Experiment [8] has as its target Dual specificity protein kinase CLK4 (Homo sapiens) (UniProt Q9HAZ1). Put plainly: qHTS Assay for Inhibitors of CDC-like Kinase 4 (ADP-Glo Assay) (AID 1771). Further: nearly all actives have a fitted effect of over 70% in size. Further: potency means the concentration at half of the fitted maximal effect. The note with it: recombinant CLK4, ADP-Glo luminescence; series mostly up to 80 µM. In short, it runs like this: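 Compounds are pin-transferred onto substrate mix (100 uM RS peptide, 1 uM ATP), then 25 nM Clk4 is added. After 1 hr at room temperature, ADP-Glo reagent runs 45 min, detection reagent 30 min, then luminescence is read.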
A general note: In qHTS, concentration-response curves come from the screen itself.

Experiment [9] has the same target. Put plainly: qHTS Assay for Inhibitors of CDC-like Kinase 4 (ADP-FP Assay) (AID 1795). Further: nearly all actives have a fitted effect of over 60% in size. Further: potency means the concentration at half of the fitted maximal effect. The note with it: Transcreener ADP fluorescence polarization; series mostly up to 50 µM. The method, boiled down:
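Recombinant Clk4 (6.25 nM) phosphorylated 100 uM RS repeat peptide with 1 uM ATP in 25 mM Tris pH 7.5, 10 mM MgCl2, 0.5 mM EGTA, 2.5 mM DTT, 0.01% Triton X-100 for 1 h. ADP was detected by Transcreener ADP2 competitive fluorescence polarization after 30 min at room temperature.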

Experiment [10] has as its target Ubiquitin carboxyl-terminal hydrolase 1 (Homo sapiens) (UniProt O94782). Put plainly: Inhibitors of USP1/UAF1: Pilot qHTS (AID 504865).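 Further: rhodamine fluorescence freed from ubiquitin-rhodamine substrate followed over time; top concentration of the series differs between compounds; on the % scale 0 is the no-effect control and ±100 the full control effect; nearly all actives have a fitted effect of over 35% in size.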 To be noted: purified USP1/UAF1, Ub-rhodamine cleavage fluorescence; series mostly up to 54.9 µM. In short, it runs like this: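 USP1/UAF1 complex at 1 nM preincubated 15 min at room temperature with compound, then Ub-Rho substrate added at 150 nM final. Fluorescence (480/540 nm) read kinetically in 50 mM HEPES pH 7.8, 0.5 mM EDTA, 1 mM TCEP, 0.1 mg/ml BSA, 0.01% Tween-20.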

The target of experiment [11] is Cytochrome P450 1A2 (Homo sapiens) (UniProt P05177). Briefly: p450-cyp1a2 (AID 410; calls by dose curve; further: potency means the concentration at half of the fitted maximal effect). The note with it: recombinant CYP1A2, luciferin-ME demethylation, luminescence; series mostly up to 57 µM. The method, boiled down: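 O-Demethylation of luciferin 6' methyl ether by human CYP1A2 is monitored as luciferase luminescence. Substrate sits at Km (100uM); enzyme is 20nM. Values are scaled to 57 uM furafylline as maximal inhibition.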

Experiment [12] deals with 3',5'-cyclic-AMP phosphodiesterase 4B (Homo sapiens) (UniProt Q07343). Put plainly: qHTS Assay for Inhibitors of PDE-IV (AID 607; active means well fitted activation curve with a large enough effect in the main read-out, with a control signal flat, not every such curve was filed as active; further: % of control where 0% means no effect). To be noted: HEK293 ACTOne CNG channel cells, membrane potential fluorescence; series mostly up to 22.9 µM. The method, boiled down: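 ACTOne HEK293 cells carry a modified cAMP-gated CNG channel and express endogenous PDE4; plated 1000 cells/well, compounds up to 22.9 uM final. Membrane-potential dye fluorescence (ex 535/em 590) was read; parental cells received 10 uM forskolin + 100 uM RO 20-1724.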

Experiment [13] deals with Cytochrome P450 3A4 (Homo sapiens) (UniProt P08684). Briefly: qHTS Assay for Activators of Cytochrome P450 3A4 (AID 885). Further: nearly all actives have a fitted effect of over 65% in size. The note with it: recombinant CYP3A4, Luciferin-PPXE luminescence, 60 min; series mostly up to 57.1 µM. The method, boiled down: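 CYP3A4 activity: Luciferin-PPXE O-dealkylation, 25uM substrate, 200mM KPO4, RT throughout. Read-out is luciferase luminescence; higher values reflect activation.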

The target of experiment [14] is Cytochrome P450 2C19 (Homo sapiens) (UniProt P33261). Put plainly: qHTS Assay for Inhibitors and Substrates of Cytochrome P450 2C19 (AID 899). Further: potency means the concentration at half of the fitted maximal effect; nearly all actives have a fitted effect of over 60% in size. To be noted: recombinant CYP2C19, luciferin-H EGE luminescence; series mostly up to 57.1 µM. In short, it runs like this: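 Reactions contain 5nM enzyme, 10uM Luciferin-H EGE (KM) and 50mM KPO4; compound preincubates 10 min at 37C, NADPH regeneration starts turnover for 60 min. Luminescence after detection reagent gives activity.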

Experiment [15] is described as follows: qHTS Assay for Identification of Small Molecule Agonists for Hypoxia Response Element Signaling Pathway (AID 914; active means well fitted activation curve with a large enough effect in the signal ratio, with a control signal flat, not every such curve was filed as active; the % refers to the signal ratio; further: % of control where 0% means no effect). The note with it: ME-180 (cervical carcinoma) HRE-bla reporter, beta-lactamase ratio, CoCl2, 17 h; activation: stronger effect = higher value. In short, it runs like this:
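A beta-lactamase reporter under hypoxia response element control in ME-180 cells served as the system. Compound titrations plus EC50 CoCl2 ran 17 h at 37 degrees Celsius; AC50 values were fitted from %Activity.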

Experiment [16] concerns the target Dual specificity protein kinase CLK4 (Homo sapiens) (UniProt Q9HAZ1). Briefly: qHTS Assay for Inhibitors of CDC-like Kinase 4 (Kinase-Glo Assay) (AID 1770). Further: on the % scale 0 is the no-effect control and ±100 the full control effect; nearly all actives have a fitted effect of over 65% in size. To be noted: recombinant Clk4, Kinase-Glo ATP depletion luminescence; series mostly up to 66.7 µM. In short, it runs like this:
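25 nM Clk4 with 100 uM RS repeat peptide and 1 uM ATP (final) in Tris pH7.5, 10 mM MgCl2, 4.5 h at room temperature. Remaining ATP measured by Kinase-Glo luciferase luminescence.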

The target of experiment [17] is Cytochrome P450 3A4 (Homo sapiens) (UniProt P08684). Put plainly: qHTS Assay for Inhibitors and Substrates of Cytochrome P450 3A4 (AID 884). Further: potency means the concentration at half of the fitted maximal effect; nearly all actives have a fitted effect of over 50% in size. To be noted: recombinant CYP3A4, Luciferin-PPXE luminescence; series mostly up to 57.1 µM. The method, boiled down:
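Luminescent readout of luciferin produced by CYP3A4 (20 nM) dealkylation of Luciferin-PPXE, 25 uM (its KM). NADPH-driven reaction ran 60 min at RT after 10 min compound preincubation; data scaled to 57 uM ketoconazole as 100% inhibition.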

Molecules are shown by their SMILES. Values without a mark were called inactive. Records with an inconclusive call do not appear. Calls of active or inactive are those of the source. Unless noted, the call rests on the fitted dose curve; in most records, active means well fitted curve in the direction sought with a large enough effect; inconclusive means small, poorly fitted or top-dose-only effect, or another doubt; inactive means no such curve, though single readings can be large; an effect the other way counts as inactive or inconclusive.

Chain of Cytochrome P450 1A2 (Homo sapiens) (P05177 whole entry, looked up): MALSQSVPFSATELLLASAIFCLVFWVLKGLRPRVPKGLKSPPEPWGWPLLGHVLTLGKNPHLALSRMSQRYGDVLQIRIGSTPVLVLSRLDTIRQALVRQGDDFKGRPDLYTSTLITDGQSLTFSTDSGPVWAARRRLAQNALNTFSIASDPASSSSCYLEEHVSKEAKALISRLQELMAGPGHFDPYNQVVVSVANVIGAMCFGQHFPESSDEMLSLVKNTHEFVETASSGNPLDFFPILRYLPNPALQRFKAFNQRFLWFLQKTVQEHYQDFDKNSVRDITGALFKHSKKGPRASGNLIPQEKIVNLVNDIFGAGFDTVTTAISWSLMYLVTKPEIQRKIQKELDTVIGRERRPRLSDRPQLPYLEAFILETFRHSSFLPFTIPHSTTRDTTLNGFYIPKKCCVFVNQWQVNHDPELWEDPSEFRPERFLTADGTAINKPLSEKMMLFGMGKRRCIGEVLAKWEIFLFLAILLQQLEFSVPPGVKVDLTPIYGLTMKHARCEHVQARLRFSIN
Chain of Cytochrome P450 3A4 (Homo sapiens) (P08684 whole entry, looked up): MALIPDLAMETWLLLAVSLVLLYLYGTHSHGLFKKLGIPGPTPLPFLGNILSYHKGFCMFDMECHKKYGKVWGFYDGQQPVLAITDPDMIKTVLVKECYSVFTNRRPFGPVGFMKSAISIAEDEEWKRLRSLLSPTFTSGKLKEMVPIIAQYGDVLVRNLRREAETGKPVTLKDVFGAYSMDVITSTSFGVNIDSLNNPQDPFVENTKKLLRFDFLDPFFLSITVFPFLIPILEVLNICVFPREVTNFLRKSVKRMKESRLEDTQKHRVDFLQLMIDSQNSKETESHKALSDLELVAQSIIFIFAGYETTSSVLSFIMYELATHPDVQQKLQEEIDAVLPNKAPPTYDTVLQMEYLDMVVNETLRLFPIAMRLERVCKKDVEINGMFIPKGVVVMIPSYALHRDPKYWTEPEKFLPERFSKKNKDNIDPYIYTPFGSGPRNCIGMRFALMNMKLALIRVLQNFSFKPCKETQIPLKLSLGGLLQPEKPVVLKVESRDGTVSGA
Chain of Ubiquitin carboxyl-terminal hydrolase 1 (Homo sapiens) (O94782 whole entry, looked up): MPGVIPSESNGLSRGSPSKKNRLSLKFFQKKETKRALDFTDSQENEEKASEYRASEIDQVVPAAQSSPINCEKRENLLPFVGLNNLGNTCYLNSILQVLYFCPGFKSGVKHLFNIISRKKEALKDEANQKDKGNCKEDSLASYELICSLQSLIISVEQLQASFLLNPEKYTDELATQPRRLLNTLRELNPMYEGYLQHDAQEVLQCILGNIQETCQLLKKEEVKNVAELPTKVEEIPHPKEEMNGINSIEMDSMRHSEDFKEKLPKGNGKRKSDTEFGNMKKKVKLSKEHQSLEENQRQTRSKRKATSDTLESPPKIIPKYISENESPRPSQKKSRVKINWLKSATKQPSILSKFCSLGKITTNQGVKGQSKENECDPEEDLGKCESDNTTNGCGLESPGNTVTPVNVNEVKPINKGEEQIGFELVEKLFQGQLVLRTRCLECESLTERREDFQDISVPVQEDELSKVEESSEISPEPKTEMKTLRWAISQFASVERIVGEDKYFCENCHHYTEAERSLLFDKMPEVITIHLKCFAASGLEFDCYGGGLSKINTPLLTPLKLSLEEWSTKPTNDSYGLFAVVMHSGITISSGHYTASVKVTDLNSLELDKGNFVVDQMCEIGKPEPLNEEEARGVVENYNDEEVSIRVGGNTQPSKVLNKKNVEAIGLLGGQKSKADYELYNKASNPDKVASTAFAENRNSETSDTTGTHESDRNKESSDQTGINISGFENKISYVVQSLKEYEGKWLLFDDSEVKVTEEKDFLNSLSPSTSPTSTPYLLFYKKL
Chain of Glucocorticoid receptor (Homo sapiens) (P04150 whole entry, looked up): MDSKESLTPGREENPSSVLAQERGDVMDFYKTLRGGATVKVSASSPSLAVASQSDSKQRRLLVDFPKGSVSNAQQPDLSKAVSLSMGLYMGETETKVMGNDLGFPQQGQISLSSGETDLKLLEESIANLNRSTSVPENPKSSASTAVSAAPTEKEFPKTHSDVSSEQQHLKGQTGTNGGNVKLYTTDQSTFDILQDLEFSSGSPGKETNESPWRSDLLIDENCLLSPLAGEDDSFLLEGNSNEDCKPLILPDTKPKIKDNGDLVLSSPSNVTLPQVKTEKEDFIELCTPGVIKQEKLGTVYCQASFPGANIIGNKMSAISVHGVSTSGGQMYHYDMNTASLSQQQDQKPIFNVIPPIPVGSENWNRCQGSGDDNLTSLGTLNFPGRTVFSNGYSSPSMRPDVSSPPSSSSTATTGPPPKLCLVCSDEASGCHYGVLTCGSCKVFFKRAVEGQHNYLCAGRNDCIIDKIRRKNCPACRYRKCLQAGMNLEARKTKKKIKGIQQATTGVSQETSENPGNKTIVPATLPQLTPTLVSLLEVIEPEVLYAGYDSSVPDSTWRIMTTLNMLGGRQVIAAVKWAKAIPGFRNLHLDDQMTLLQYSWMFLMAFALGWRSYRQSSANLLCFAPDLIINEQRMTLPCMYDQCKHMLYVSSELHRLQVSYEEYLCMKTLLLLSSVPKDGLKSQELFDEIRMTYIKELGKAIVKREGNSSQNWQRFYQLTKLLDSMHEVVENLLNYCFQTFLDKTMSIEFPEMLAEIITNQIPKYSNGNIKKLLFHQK
Chain of Lysosomal acid glucosylceramidase (Homo sapiens) (P04062 whole entry, looked up): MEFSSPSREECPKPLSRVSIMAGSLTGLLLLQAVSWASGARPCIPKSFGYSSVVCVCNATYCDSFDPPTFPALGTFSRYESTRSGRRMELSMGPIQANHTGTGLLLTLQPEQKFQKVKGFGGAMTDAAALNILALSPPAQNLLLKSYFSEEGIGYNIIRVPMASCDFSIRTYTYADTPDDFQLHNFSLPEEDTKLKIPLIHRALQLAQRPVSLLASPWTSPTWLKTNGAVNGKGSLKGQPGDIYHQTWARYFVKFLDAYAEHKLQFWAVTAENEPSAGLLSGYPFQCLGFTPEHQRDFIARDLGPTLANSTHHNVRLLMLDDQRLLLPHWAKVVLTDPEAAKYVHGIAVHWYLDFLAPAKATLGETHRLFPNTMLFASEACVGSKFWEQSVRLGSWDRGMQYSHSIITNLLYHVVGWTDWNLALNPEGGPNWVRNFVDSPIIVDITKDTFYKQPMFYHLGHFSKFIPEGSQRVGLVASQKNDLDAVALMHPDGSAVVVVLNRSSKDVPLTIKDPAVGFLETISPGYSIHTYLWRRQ
Chain of Dual specificity protein kinase CLK4 (Homo sapiens) (Q9HAZ1 whole entry, looked up): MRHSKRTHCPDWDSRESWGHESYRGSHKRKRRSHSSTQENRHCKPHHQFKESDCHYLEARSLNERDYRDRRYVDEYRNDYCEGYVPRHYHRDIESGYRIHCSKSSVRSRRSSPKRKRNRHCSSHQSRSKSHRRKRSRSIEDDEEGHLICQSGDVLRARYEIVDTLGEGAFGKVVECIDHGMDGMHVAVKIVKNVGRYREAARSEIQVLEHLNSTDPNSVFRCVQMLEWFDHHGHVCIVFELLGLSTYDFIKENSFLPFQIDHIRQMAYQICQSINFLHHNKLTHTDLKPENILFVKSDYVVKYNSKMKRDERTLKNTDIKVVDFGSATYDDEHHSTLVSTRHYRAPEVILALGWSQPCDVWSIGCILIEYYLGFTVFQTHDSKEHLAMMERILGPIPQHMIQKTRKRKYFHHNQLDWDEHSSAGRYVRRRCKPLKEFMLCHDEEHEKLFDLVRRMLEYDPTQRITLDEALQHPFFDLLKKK
Chain of Cytochrome P450 2C19 (Homo sapiens) (P33261 whole entry, looked up): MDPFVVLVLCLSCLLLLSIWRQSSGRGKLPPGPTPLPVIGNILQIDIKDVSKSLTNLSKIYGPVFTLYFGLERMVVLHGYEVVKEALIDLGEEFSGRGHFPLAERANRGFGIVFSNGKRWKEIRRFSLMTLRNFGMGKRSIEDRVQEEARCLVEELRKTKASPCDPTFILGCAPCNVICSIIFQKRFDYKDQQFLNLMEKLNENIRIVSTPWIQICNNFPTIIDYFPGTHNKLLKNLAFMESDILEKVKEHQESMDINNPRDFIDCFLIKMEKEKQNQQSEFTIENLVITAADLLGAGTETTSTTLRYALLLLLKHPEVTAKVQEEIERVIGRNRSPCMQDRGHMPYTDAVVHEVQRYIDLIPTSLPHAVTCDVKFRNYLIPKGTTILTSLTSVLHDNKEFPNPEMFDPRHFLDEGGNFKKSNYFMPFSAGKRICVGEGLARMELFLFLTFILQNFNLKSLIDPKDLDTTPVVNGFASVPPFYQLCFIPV
Chain of 3',5'-cyclic-AMP phosphodiesterase 4B (Homo sapiens) (Q07343 whole entry, looked up): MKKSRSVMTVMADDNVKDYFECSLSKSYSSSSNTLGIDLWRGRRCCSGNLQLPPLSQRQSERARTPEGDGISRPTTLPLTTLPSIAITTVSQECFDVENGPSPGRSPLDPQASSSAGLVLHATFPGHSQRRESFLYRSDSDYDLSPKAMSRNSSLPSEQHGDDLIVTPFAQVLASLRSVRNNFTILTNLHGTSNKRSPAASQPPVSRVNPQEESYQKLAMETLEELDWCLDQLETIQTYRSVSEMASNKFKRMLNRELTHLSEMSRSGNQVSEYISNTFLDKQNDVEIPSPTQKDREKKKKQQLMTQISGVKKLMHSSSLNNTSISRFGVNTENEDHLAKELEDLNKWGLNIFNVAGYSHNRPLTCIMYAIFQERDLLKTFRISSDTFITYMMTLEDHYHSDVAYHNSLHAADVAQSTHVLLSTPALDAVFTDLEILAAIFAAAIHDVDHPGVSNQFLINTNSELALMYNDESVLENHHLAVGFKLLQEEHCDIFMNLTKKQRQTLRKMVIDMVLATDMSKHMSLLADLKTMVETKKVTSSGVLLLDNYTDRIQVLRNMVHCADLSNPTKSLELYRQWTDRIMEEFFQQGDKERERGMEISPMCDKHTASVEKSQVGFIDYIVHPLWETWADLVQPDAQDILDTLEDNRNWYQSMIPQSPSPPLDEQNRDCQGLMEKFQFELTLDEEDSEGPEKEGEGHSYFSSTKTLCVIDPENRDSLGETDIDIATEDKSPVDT

Turning to `COc1ncc2nc(-c3ccccc3)c(=O)n(CCc3ccccc3)c2n1`, the values for the Potency in [1], in [5] and in experiment [6] were > 11.4 µM, > 9.22 µM and > 46 µM, respectively. Moreover, the results for the activity change, negative = inhibition in experiment [2] and in experiment [3] were -6.17% and -3.72%, respectively. In addition, the result in experiment [4] was inactive. The Potency entry in [7], in experiment [8], in experiment [9] and in experiment [10] was “inactive” throughout.

As to `CN1CCN(c2ncc3nc(-c4ccccc4)c(=O)n(Cc4cccs4)c3n2)CC1`, the Potency in experiment [1] is > 11.4 µM; in experiment [11], 15.8 µM (active); in experiment [5] it was > 9.22 µM; in experiment [6], > 46 µM. Besides, the activity change, negative = inhibition in [2] was 7.66%; in experiment [3], -9.53%. Further, the outcome in [4] was inactive. In addition, the Potency result in experiment [12], in [8], in [9] and in [10] was “inactive” each time.

In the case of `CN(Cc1ccco1)c1ncnc2ccc(-c3cccc(NS(C)(=O)=O)c3)cc12`, the Potency in experiment [1] is > 11.4 µM; in experiment [11], 0.398 µM (active); in experiment [5], > 46 µM; in experiment [6] it was > 46 µM; in [14] it was 7.94 µM (active); in experiment [8], 7.94 µM (active). Further, the Potency in experiment [9] is 7.94 µM (active). In addition, the activity change, negative = inhibition in [3] was 14.3%. Besides, the result in [4] and in [13] was inactive. The Potency entry in experiment [7] and in [10] was “inactive” each time.

Regarding `COc1ncc2nc(-c3cccs3)c(=O)n(CCC#N)c2n1`, the activity change, negative = inhibition in experiment [2] was 10.4%; in [3] it was 8.94%. Further, the Potency in experiment [11] is 6.31 µM (active); in [5], > 9.22 µM; in experiment [6] it was > 46 µM. The molecule was classed as inactive in experiment [4] and in experiment [13]. The Potency result in experiment [7], in [12], in experiment [16], in [9] and in experiment [10] was “inactive” each time. Also, the activation in experiment [15] is 25.6%.

Turning to `COc1ccccc1-c1ccc2ncnc(N3CCOCC3)c2c1`, the Potency is > 11.4 µM in experiment [1]; 0.631 µM (active) in experiment [11]; > 46 µM in experiment [5]; > 46 µM in [6]; 6.31 µM (active) in experiment [17]; 1.26 µM (active) in experiment [14]. Besides, the Potency was 12.6 µM (active) in experiment [8] and 11.2 µM (active) in experiment [9]. In addition, in experiment [3], the activity change, negative = inhibition is 18.9%. In addition, the call in experiment [4] and in [13] was inactive. The Potency entry in [7] and in [10] was “inactive” each time.

These data come from PubChem BioAssay (NCATS).
